Measured values from the OligoGym collection.
Further: reference of the scale not given here.

These sequences were tested against BARX2 (assay: pooled miR-30 sensor sort-seq; sequence = guide strand). Settings: shRNA.
In the case of TCGTCGATCATGAAAGTCTTGT, the sensor-assay potency score (higher = more potent) was -0.832. TCAATCTCTTCTGATGTGGGGA gave a sensor-assay potency score (higher = more potent) of 0.111. TCCGTCTCTGACTCGCTGCTGG was tested, and the sensor-assay potency score (higher = more potent) was -0.99. TGTTCCGTCTCTGACTCGCTGC showed a sensor-assay potency score (higher = more potent) of -0.452. TTGACAAATACTTCTGCTTCTG was tested, and the sensor-assay potency score (higher = more potent) was -0.22. With TTAAGAACCATTTTCTTCCATT the sensor-assay potency score (higher = more potent) was -0.688. TTTCTCAAAGTAATCGCAGGTC was tested, and the sensor-assay potency score (higher = more potent) was 0.887. TTCTCTTCAGCTTCAATCTCTT gave a sensor-assay potency score (higher = more potent) of -0.0921.

Each sequence was assayed against BAX in the same assay as above. Settings: shRNA.
Work on TTGAGCACCAGTTTGCTGGCAA yielded a sensor-assay potency score (higher = more potent) of 0.213. For TGCGCTTGAGACACTCGCTCAG, the sensor-assay potency score (higher = more potent) was 0.0222. TTCTTGGTGGACGCATCCTGAG gave a sensor-assay potency score (higher = more potent) of -1.72. With TAGGAGAGGAGGCCGTCCCAAC the sensor-assay potency score (higher = more potent) was -1.61. With TTACTGTCCAGTTCGTCCCCGA the sensor-assay potency score (higher = more potent) was -0.0654. Sequence TGATGGTTCTGATCAGTTCCGG has a sensor-assay potency score (higher = more potent) of -0.352. With AACATGTCAGCTGCCACTCGGA the sensor-assay potency score (higher = more potent) was -1.25. For TACTGTCCAGTTCGTCCCCGAT, the sensor-assay potency score (higher = more potent) was -0.951. TTCATGATCTGCTCAGAGCTGG gave a sensor-assay potency score (higher = more potent) of 0.0889. Work on AAACATGTCAGCTGCCACTCGG yielded a sensor-assay potency score (higher = more potent) of -0.504. In the case of TCGGAAAAAGACCTCTCGGGGG, the sensor-assay potency score (higher = more potent) was -0.669. For ATGATCTGCTCAGAGCTGGTGG, the sensor-assay potency score (higher = more potent) was -1.15. TCATGATCTGCTCAGAGCTGGT gave a sensor-assay potency score (higher = more potent) of -1.61. Sequence TTGAGACACTCGCTCAGCTTCT has a sensor-assay potency score (higher = more potent) of -0.529. TTGCCGTCAGAAAACATGTCAG was tested, and the sensor-assay potency score (higher = more potent) was -0.725. ATCAGTTCCGGCACCTTGGTGC gave a sensor-assay potency score (higher = more potent) of -0.369. AATCATCCTCTGCAGCTCCATG showed a sensor-assay potency score (higher = more potent) of -1.42. ATGCGCTTGAGACACTCGCTCA gave a sensor-assay potency score (higher = more potent) of -1.61. Sequence TCTTGGTGGACGCATCCTGAGG has a sensor-assay potency score (higher = more potent) of -1.92. TTGGATCCAGCCCAACAGCCGC gave a sensor-assay potency score (higher = more potent) of -1.52. TCGATCCTGGATGAAACCCTGA gave a sensor-assay potency score (higher = more potent) of -0.785. TAGAAAAGGGCGACAACCCGGC was tested, and the sensor-assay potency score (higher = more potent) was -0.132.

What follows are sequences tested against BBC3 in the same assay as above. Settings: shRNA.
TCCGCCGCTCGTACTGTGCGTT showed a sensor-assay potency score (higher = more potent) of -1.32. For TTGTCTCCGCCGCTCGTACTGT, the sensor-assay potency score (higher = more potent) was -1. In the case of TTGAGGTCGTCCGCCATCCGCC, the sensor-assay potency score (higher = more potent) was -1.67. With TATACAGTATCTTACAGGCTGG the sensor-assay potency score (higher = more potent) was -0.558. With TCGTACTGTGCGTTGAGGTCGT the sensor-assay potency score (higher = more potent) was 0.393. Work on TGCTCCGCCAGCGAGAGCGAGG yielded a sensor-assay potency score (higher = more potent) of -2.06. TGTGCGTTGAGGTCGTCCGCCA was tested, and the sensor-assay potency score (higher = more potent) was -0.785. Work on TACAGGACCCTCCAGGGTGAGG yielded a sensor-assay potency score (higher = more potent) of -1.57. TTGTACAGGACCCTCCAGGGTG was tested, and the sensor-assay potency score (higher = more potent) was -1.05. TGCGTTGAGGTCGTCCGCCATC gave a sensor-assay potency score (higher = more potent) of -1.7.
